Measured values reported in PubChem BioAssay AID1159580 (chemical genetic matrix, 2015).
Out of some 5,500 compounds screened, about 2,000 (36%) were called active. Inconclusive results (about 18%) are left out. Rule as the data show it: active = normalized growth mostly below about 0.91 (no sharp cut-off); inconclusive = no clear call, values can overlap the other calls; inactive = mostly above about 0.92. This is one part of the list.

Assay: chemical genetic growth profiling, strain panel (AID 1159580);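 also: tested at 20 µM; growth read once vehicle control cultures reached saturation at 30 °C; 1 = growth at the plate median or of vehicle wells; lower values mean less growth of the strain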
Conditions: growth OD
[1] = S. cerevisiae deletion strains, locus YDL101C, strain DUN1, stronger effect = lower value
[2] = S. cerevisiae deletion strains, locus YHR030C, strain SLT2, stronger effect = lower value

Measured: normalized growth

C/C(=N/NC(=S)Nc1ccc(C(C)C)cc1)c1ccco1
active: S. cerevisiae deletion strains, locus YAL013W, strain DEP1, stronger effect = lower value 0.906 | S. cerevisiae deletion strains, locus YBR229C, strain ROT2, stronger effect = lower value 0.859 | S. cerevisiae deletion strains, locus YCL061C, strain MRC1, stronger effect = lower value 0.909 | S. cerevisiae deletion strains, locus YDL134C, strain PPH21, stronger effect = lower value 0.629 | S. cerevisiae deletion strains, locus YEL061C, strain CIN8, stronger effect = lower value 0.433 | S. cerevisiae deletion strains, locus YGR078C, strain PAC10, stronger effect = lower value 0.864 | [2] 0.242 | S. cerevisiae deletion strains, locus YHR087W, strain rtc3, stronger effect = lower value 0.817 | S. cerevisiae deletion strains, locus YJL187C, strain SWE1, stronger effect = lower value 0.866 | S. cerevisiae deletion strains, locus YJR075W, strain HOC1, stronger effect = lower value 0.879 | S. cerevisiae deletion strains, locus YKL190W, strain CNB1, stronger effect = lower value 0.583 | S. cerevisiae deletion strains, locus YLR039C, strain RIC1, stronger effect = lower value 0.487 | S. cerevisiae deletion strains, locus YLR085C, strain ARP6, stronger effect = lower value 0.158 | S. cerevisiae deletion strains, locus YLR262C, strain YPT6, stronger effect = lower value 0.617 | S. cerevisiae deletion strains, locus YML094W, strain GIM5, stronger effect = lower value 0.687 | S. cerevisiae deletion strains, locus YMR219W, strain ESC1, stronger effect = lower value 0.93 | S. cerevisiae deletion strains, locus YMR263W, strain SAP30, stronger effect = lower value 0.892 | S. cerevisiae deletion strains, locus YMR307W, strain GAS1, stronger effect = lower value 0.376 | S. cerevisiae deletion strains, locus YNL153C, strain GIM3, stronger effect = lower value 0.875 | S. cerevisiae deletion strains, locus YNL298W, strain CLA4 (second series), stronger effect = lower value 0.437 | S. cerevisiae deletion strains, locus YNR030W, strain Alg12, stronger effect = lower value 0.609 | S. cerevisiae deletion strains, locus YOL006C, strain TOP1, stronger effect = lower value 0.17 | S. cerevisiae deletion strains, locus YPL241C, strain CIN2, stronger effect = lower value 0.516 | S. cerevisiae deletion strains, locus YPR135W, strain CTF4, stronger effect = lower value 0.398 | S. cerevisiae strains, strain wild type, stronger effect = lower value 0.741
inactive: [1] 0.905 | S. cerevisiae deletion strains, locus YDR150W, strain NUM1, stronger effect = lower value 0.805 | S. cerevisiae deletion strains, locus YJR043C, strain POL32, stronger effect = lower value 0.937 | S. cerevisiae deletion strains, locus YLR058C, strain SHM2 (second series), stronger effect = lower value 0.967 | S. cerevisiae deletion strains, locus YNL322C, strain KRE1, stronger effect = lower value 0.991 | S. cerevisiae deletion strains, locus YPL055C, strain LGE1, stronger effect = lower value 0.847

O/N=C(/c1ccc(Cl)cc1)c1cc2ccccc2o1
inactive: S. cerevisiae deletion strains, locus YAR019C, strain CDC15, stronger effect = lower value 0.936 | S. cerevisiae deletion strains, locus YBL105C, strain PKC1, stronger effect = lower value 0.946 | S. cerevisiae deletion strains, locus YBR135W, strain CKS1, stronger effect = lower value 0.939 | S. cerevisiae deletion strains, locus YBR136W, strain MEC1, stronger effect = lower value 0.945 | S. cerevisiae deletion strains, locus YBR160W, strain CDC28, stronger effect = lower value 0.957 | S. cerevisiae deletion strains, locus YDL017W, strain CDC7, stronger effect = lower value 0.946 | S. cerevisiae deletion strains, locus YDL028C, strain MPS1, stronger effect = lower value 0.948 | [1] 0.964 | S. cerevisiae deletion strains, locus YDL108W, strain KIN28, stronger effect = lower value 0.943 | S. cerevisiae deletion strains, locus YDL132W, strain cdc53, stronger effect = lower value 0.962 | S. cerevisiae deletion strains, locus YDL214C, strain PRR2, stronger effect = lower value 0.887 | S. cerevisiae deletion strains, locus YDR052C, strain DBF4, stronger effect = lower value 0.93 | S. cerevisiae deletion strains, locus YDR054C, strain cdc34, stronger effect = lower value 0.947 | S. cerevisiae deletion strains, locus YDR226W, strain ADK1, stronger effect = lower value 0.916 | S. cerevisiae deletion strains, locus YDR477W, strain SNF1, stronger effect = lower value 0.847 | S. cerevisiae deletion strains, locus YER123W, strain YCK3, stronger effect = lower value 0.883 | S. cerevisiae deletion strains, locus YER133W, strain GLC7, stronger effect = lower value 0.813 | S. cerevisiae deletion strains, locus YFL009W, strain cdc4, stronger effect = lower value 0.963 | S. cerevisiae deletion strains, locus YFL029C, strain CAK1, stronger effect = lower value 0.94 | S. cerevisiae deletion strains, locus YFR003C, strain YPI1, stronger effect = lower value 0.943 | S. cerevisiae deletion strains, locus YFR019W, strain FAB1, stronger effect = lower value 0.904 | S. cerevisiae deletion strains, locus YFR028C, strain CDC14, stronger effect = lower value 0.956 | S. cerevisiae deletion strains, locus YGR040W, strain KSS1, stronger effect = lower value 0.852 | S. cerevisiae deletion strains, locus YGR052W, strain FMP48, stronger effect = lower value 0.789 | S. cerevisiae deletion strains, locus YGR092W, strain DBF2, stronger effect = lower value 0.748 | S. cerevisiae deletion strains, locus YHR079C, strain IRE1, stronger effect = lower value 0.851 | S. cerevisiae deletion strains, locus YHR082C, strain KSP1, stronger effect = lower value 0.877 | S. cerevisiae deletion strains, locus YHR205W, strain SCH9, stronger effect = lower value 0.675 | S. cerevisiae deletion strains, locus YIL147C, strain SLN1, stronger effect = lower value 0.943 | S. cerevisiae deletion strains, locus YJL128C, strain PBS2, stronger effect = lower value 0.893 | S. cerevisiae deletion strains, locus YJL157C, strain FAR1, stronger effect = lower value 0.872 | S. cerevisiae deletion strains, locus YJR016C, strain ILV3, stronger effect = lower value 0.941 | S. cerevisiae deletion strains, locus YJR066W, strain TOR1 (second series), stronger effect = lower value 0.848 | S. cerevisiae deletion strains, locus YJR066W, strain TOR1, stronger effect = lower value 0.797 | S. cerevisiae deletion strains, locus YKL048C, strain ELM1, stronger effect = lower value 0.923 | S. cerevisiae deletion strains, locus YKL067W, strain YNK1, stronger effect = lower value 0.893 | S. cerevisiae deletion strains, locus YKL101W, strain HSL1, stronger effect = lower value 0.916 | S. cerevisiae deletion strains, locus YKL193C, strain SDS22, stronger effect = lower value 0.93 | S. cerevisiae deletion strains, locus YLR113W, strain HOG1, stronger effect = lower value 0.915 | S. cerevisiae deletion strains, locus YLR133W, strain CKI1, stronger effect = lower value 0.863 | S. cerevisiae deletion strains, locus YML070W, strain DAK1, stronger effect = lower value 0.868 | S. cerevisiae deletion strains, locus YMR001C, strain CDC5, stronger effect = lower value 0.936 | S. cerevisiae deletion strains, locus YMR205C, strain PFK2 (second series), stronger effect = lower value 0.862 | S. cerevisiae deletion strains, locus YMR277W, strain FCP1, stronger effect = lower value 0.933 | S. cerevisiae deletion strains, locus YNL006W, strain LST8, stronger effect = lower value 0.945 | S. cerevisiae deletion strains, locus YNL020C, strain ARK1, stronger effect = lower value 0.82 | S. cerevisiae deletion strains, locus YNL161W, strain CBK1, stronger effect = lower value 0.942 | S. cerevisiae deletion strains, locus YNL183C, strain NPR1, stronger effect = lower value 0.784 | S. cerevisiae deletion strains, locus YNL207W, strain RIO2, stronger effect = lower value 0.935 | S. cerevisiae deletion strains, locus YNL222W, strain SSU72, stronger effect = lower value 0.947 | S. cerevisiae deletion strains, locus YNL307C, strain MCK1 (second series), stronger effect = lower value 0.902 | S. cerevisiae deletion strains, locus YOL078W, strain AVO1, stronger effect = lower value 0.937 | S. cerevisiae deletion strains, locus YOL136C, strain PFK27, stronger effect = lower value 0.865 | S. cerevisiae deletion strains, locus YOR061W, strain CKA2, stronger effect = lower value 0.87 | S. cerevisiae deletion strains, locus YOR119C, strain RIO1, stronger effect = lower value 0.848 | S. cerevisiae deletion strains, locus YOR231W, strain MKK1, stronger effect = lower value 0.964 | S. cerevisiae deletion strains, locus YOR329C, strain SCD5, stronger effect = lower value 0.946 | S. cerevisiae deletion strains, locus YPL031C, strain PHO85, stronger effect = lower value 0.84 | S. cerevisiae deletion strains, locus YPL153C, strain RAD53, stronger effect = lower value 0.841 | S. cerevisiae deletion strains, locus YPL204W, strain HRR25, stronger effect = lower value 0.807 | S. cerevisiae deletion strains, locus YPL209C, strain IPL1, stronger effect = lower value 0.941 | S. cerevisiae deletion strains, locus YPL256C, strain CLN2, stronger effect = lower value 0.917 | S. cerevisiae deletion strains, locus YPR025C, strain CCL1, stronger effect = lower value 0.948 | S. cerevisiae deletion strains, locus YPR106W, strain ISR1, stronger effect = lower value 0.946 | S. cerevisiae deletion strains, locus YPR111W, strain DBF20, stronger effect = lower value 0.951 | S. cerevisiae deletion strains, strain NNK1, stronger effect = lower value 0.946 | S. cerevisiae deletion strains, strain TSCII, stronger effect = lower value 0.939
active: [2] 0.526 | S. cerevisiae deletion strains, locus YJL095W, strain BCK1, stronger effect = lower value 0.403 | S. cerevisiae deletion strains, locus YKL203C, strain TOR2, stronger effect = lower value 0.622 | S. cerevisiae deletion strains, locus YLR403W, strain SFP1, stronger effect = lower value 0.614
